Measured values published in PubChem BioAssay AID504810 (National Center for Advancing Translational Sciences (NCATS), 2011).
The whole screen tested about 330,000 compounds, of which about 670 (0.2%) were called active.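 Rule for the calls: active = activity change below a set negative limit, meaning inhibition stronger than a set level (cut at about -70% in these data); inconclusive = activity change between two set negative limits; inactive = the rest.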 Many of the other results were omitted from the sample, so actives are more common in it than they were.

target: Thyrotropin receptor (Homo sapiens) (UniProt P16473); experiment: Antagonists of the Thyroid Stimulating Hormone Receptor: HTS campaign; settings: TSHR-expressing cells, TSH-stimulated cAMP HTRF, 2 h; at 11.5 µM; hits give low values
Sequence (P16473 whole entry, looked up): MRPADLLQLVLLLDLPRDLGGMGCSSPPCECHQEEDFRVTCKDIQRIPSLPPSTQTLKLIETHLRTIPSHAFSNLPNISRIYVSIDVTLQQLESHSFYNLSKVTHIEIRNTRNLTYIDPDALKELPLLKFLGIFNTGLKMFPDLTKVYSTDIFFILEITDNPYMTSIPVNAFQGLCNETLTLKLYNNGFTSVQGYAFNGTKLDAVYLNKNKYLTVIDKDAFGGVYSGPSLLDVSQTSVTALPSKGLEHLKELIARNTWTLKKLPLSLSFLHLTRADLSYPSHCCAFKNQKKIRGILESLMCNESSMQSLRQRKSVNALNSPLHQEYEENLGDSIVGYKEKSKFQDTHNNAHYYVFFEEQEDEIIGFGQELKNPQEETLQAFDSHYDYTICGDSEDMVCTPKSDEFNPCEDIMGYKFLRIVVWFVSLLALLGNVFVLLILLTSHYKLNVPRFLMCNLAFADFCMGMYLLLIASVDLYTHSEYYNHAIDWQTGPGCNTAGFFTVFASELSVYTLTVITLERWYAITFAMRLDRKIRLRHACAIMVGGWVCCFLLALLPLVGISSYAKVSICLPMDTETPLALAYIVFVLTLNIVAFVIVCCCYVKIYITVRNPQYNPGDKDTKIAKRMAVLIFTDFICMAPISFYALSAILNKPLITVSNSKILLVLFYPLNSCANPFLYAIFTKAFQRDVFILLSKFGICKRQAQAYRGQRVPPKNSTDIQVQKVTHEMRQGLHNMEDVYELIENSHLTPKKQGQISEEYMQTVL
Outline: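 TSHR-expressing cells were treated with compounds, then stimulated with TSH at EC80 (4nM final) for 2 hours at 37 deg C. Cellular cAMP was measured by HTRF competition between lysate cAMP and cAMP-d2 for a cryptate-labelled anti-cAMP antibody.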
% is set by controls: 0 for no effect and ±100 for the full control effect.

| SMILES | activity change, negative = inhibition |
| --- | --- |
| O=C(CCN1C(=O)C2C3CCC(C3)C2C1=O)Nc1ccc(Cl)cc1Cl (centres undefined) | 1.9% (inactive) |
| O=C(NCc1ccccc1Cl)C1CCCO1 (centres undefined) | -3.41% (inactive) |
| Cc1cc(C)c(C#N)c(SCC(=O)Nc2ccccc2)n1 | 1.53% (inactive) |
| CCCCCCCCc1c(O)nc(-n2[nH]c(C)c(CCO)c2=O)[nH]c1=O | 7.75% (inactive) |
| COC(=O)c1ccc(S(=O)(=O)N2CCC(c3nc4ccccc4o3)CC2)cc1 | -1% (inactive) |
| Cn1nccc1C(=O)NC1CCCc2c1cnn2-c1ccccc1F (centres undefined) | -36.6% (inactive) |
| Cc1cnc(NC(=O)c2ccccn2)s1 | 6.51% (inactive) |
| CC(=O)c1nn(-c2cccc(Br)c2)cc1C(=O)c1cccc2ccccc12 | 7.96% (inactive) |
| CCc1ccccc1NC(=O)CN(C)C(=O)COc1ccc(C)nc1[N+](=O)[O-] | 4.86% (inactive) |
| O=C(NC(Nc1nc2ccc([N+](=O)[O-])cc2s1)(C(F)(F)F)C(F)(F)F)c1ccccc1 | -78.9% (active) |
| O=[N+]([O-])c1c(NCCO)cc(Sc2nc3ccccc3s2)c2nonc12 | -94.3% (active) |
| CN(CC(=O)Nc1cccc(F)c1)C(=O)C1CC(=O)N(CCc2ccccc2)C1 (centres undefined) | 8.3% (inactive) |
| CCN1C(=S)N[C@@H](c2cccc(C(F)(F)F)c2)C(C(=O)OC)=C1C | 0.624% (inactive) |
| CCCCn1c(N)c(N(CCOC)C(=O)COc2c(C)cccc2C)c(=O)[nH]c1=O | -0.316% (inactive) |
| Cc1sc2ncn(CC(=O)NCCCC(=O)N(C)Cc3ccccc3)c(=O)c2c1C | 3.25% (inactive) |
| CCN(c1ccccc1)S(=O)(=O)c1cc(C(=O)NCc2ccccn2)ccc1C | 0.209% (inactive) |
| C=CCc1ccccc1OCC(O)CN1CCN(CCO)CC1 (centres undefined) | 3.81% (inactive) |
| CN1CCCc2cc(C#N)c(=O)[nH]c21 | 4.52% (inactive) |
| CN(c1ccccc1)S(=O)(=O)c1cc(C(=O)Nc2nc3ccccc3[nH]2)ccc1Cl | -76.7% (active) |
| O=C(CSc1ncn[nH]1)Nc1nc(-c2cccc([N+](=O)[O-])c2)cs1 | 7.62% (inactive) |
| NC(=O)C1(N2CCCCC2)CCN(C(=S)Nc2ccc(Cl)cc2)CC1 | 25.4% (inactive) |
| Cn1c2cc(B(O)O)sc2c2cnn(Cc3ccccc3F)c(=O)c21 | -27.6% (inactive) |
| O=C(CNC(=O)c1cc(=O)[nH]c2ccccc12)Nc1ccc(F)c(F)c1 | 1.67% (inactive) |

| SMILES | activity change, negative = inhibition |
| --- | --- |
| CC(=O)Nc1ccc(NC(=O)CN2C(=O)COc3ccc(S(=O)(=O)N4CCCCC4)cc32)cc1 | 0.648% (inactive) |
| CC(NC(=O)CNC(=O)Cc1cccc2ccccc12)c1ccc(S(N)(=O)=O)cc1 (centres undefined) | -28.1% (inactive) |
| CCN(CC(=O)Nc1ccc(NC(C)=O)cc1)C(=O)C1CC(=O)N(Cc2ccc(C)cc2)C1 (centres undefined) | 0.752% (inactive) |
| CCOC(=O)NN1C(=O)c2ccccc2NC1c1ccccc1O (centres undefined) | 8.06% (inactive) |
| Cc1csc(NC(=O)CSc2nc(=O)n(CCCN(C)C)c3c2CCC3)n1 | -6.64% (inactive) |
| Cc1c(NC(=O)Nc2ccccc2Cl)sc(=S)n1C | 46.2% (inactive) |
| COc1ccc(S(=O)(=O)NC2(C(F)(F)F)N=C3SCCN3C2=O)cc1 (centres undefined) | 17.4% (inactive) |
| CCOCCCNC(=O)C(NC(=O)c1ccc(=O)[nH]c1)c1ccc(C)cc1 (centres undefined) | -1.24% (inactive) |
| CSc1nnc(-c2ccc(C(F)(F)F)cn2)o1 | 7.33% (inactive) |
| O=C1CCC(C(=O)N2CCCCO2)CN1Cc1cccc(C(F)(F)F)c1 (centres undefined) | 15.4% (inactive) |
| Cc1nnc(NC(=O)CSc2nccn2-c2cccc(C)c2C)s1 | -14.2% (inactive) |
| CCCCC(C(=O)NC(C)(C)C)N(Cc1ccccc1)C(=O)c1snc(C(N)=O)c1N (centres undefined) | -2.07% (inactive) |
| CCOc1ccc(N(CC(=O)NCCc2ccc(F)cc2)S(=O)(=O)c2ccccc2)cc1 | -7.25% (inactive) |
| C=CCn1c(SCc2ccc(C(=O)NCCO)cc2)nc2ccccc2c1=O | -4.95% (inactive) |
| O=C1C=C(c2cccc(Cl)c2O)C[C@@H](c2ccc(F)cc2)C1 | -23% (inactive) |
| C1CC1Cc1noc(CN2CCN(CC3CC3)CC2)n1 | 3.76% (inactive) |
| COc1ccc(C(=O)NCC2CCCN2S(=O)(=O)c2cccs2)cc1OC (centres undefined) | 4.47% (inactive) |
| N#Cc1nc(Cc2cccc3ccccc23)oc1NCc1ccc2c(c1)OCO2 | -94.7% (active) |
| NC1CCN(O)C1=O (centres undefined) | 5.61% (inactive) |
| COCCCn1c(Cc2csc(Nc3cccc(Cl)c3)n2)nnc1SCC(=O)OC1CCCCC1 | -4.53% (inactive) |
| Cc1ccc(S(=O)(=O)N2[C@@H](c3ccc(Br)cc3)C(C(=O)O)=C[C@H]2CC2CCCC2)cc1 | -5.29% (inactive) |
| Cc1ccnc(NS(=O)(=O)c2ccc(NC(=O)c3oc4ccc(F)cc4c3C)cc2)n1 | 4.87% (inactive) |
| O=C(COc1ccc(Cl)cc1)Nc1ccc2c(c1)OCO2 | -1.65% (inactive) |

| SMILES | activity change, negative = inhibition |
| --- | --- |
| Cc1cc(C)n2nc(C(=O)N(C)C(c3ccccc3)c3ccccc3)nc2n1 | 0.111% (inactive) |
| COCCn1c(Cc2cccn2C)nnc1SCC(=O)Nc1nccs1 | 4.54% (inactive) |
| CCN(/N=C/c1ccc(N(C)C)cc1)c1nc2ccccc2[nH]1 | -6.71% (inactive) |
| CCOC(=O)c1ccccc1NS(=O)(=O)c1c(C)nc2sccn2c1=O | 3.11% (inactive) |
| COc1ccc(CCNCc2c(-c3ccccc3)n(C)c3ccccc23)cc1 | 5.27% (inactive) |
| O=C(Cc1c(F)cccc1Cl)Nc1ncc([N+](=O)[O-])s1 | -13.2% (inactive) |
| CSc1ccccc1N1CCN(CCCCCC(=O)NC2CCCc3ccccc32)CC1 (centres undefined) | -13.5% (inactive) |
| OCC(O)CN(c1ccccc1)c1ccccc1 (centres undefined) | 3.75% (inactive) |
| O=C(CO/N=C/c1ccc(OC(F)F)cc1)NCc1ccc(F)cc1 | -73.2% (active) |
| COc1cc(C2NC(=O)NC(c3ccccc3)=C2C(C)=O)c(Br)cc1OCC(N)=O (centres undefined) | -8.27% (inactive) |
| CNC(=O)C1CCN(S(=O)(=O)c2c(C)noc2/C=C/c2cccc(C)c2)CC1 | 9.08% (inactive) |
| CC1CCCCC1NC(=O)CO/N=C/c1ccc(OC(F)F)cc1 (centres undefined) | -11.3% (inactive) |
| COc1cccc(CNC(=O)c2nnn(CC(=O)Nc3cc(C)ccc3C)c2N)c1 | 4.35% (inactive) |
| CS(=O)(=O)N(CC(=O)N/N=C/c1ccccn1)c1ccc(Oc2ccccc2)cc1 | -9.31% (inactive) |
| CC(C)c1ccc(NC(=S)NC2CC3C=CC2C3)cc1 (centres undefined) | -4.5% (inactive) |
| CCCN(c1ccc(C(C)C)cc1)S(=O)(=O)c1c(C)[nH]c(=O)[nH]c1=O | -12.7% (inactive) |
| CCOCCCNC(=O)C(NC(=O)c1ccccc1O)c1ccccc1 (centres undefined) | 1.46% (inactive) |
| CC(NC(=O)COC(=O)CCC(=O)c1ccc(Cl)cc1)c1ccccc1 (centres undefined) | -10.7% (inactive) |
| COc1ccc(S(=O)(=O)N2CCN(C)CC2)c(C)c1 | -0.476% (inactive) |
| NC(=O)C1CCN(c2nc(-c3cccc(F)c3)cs2)CC1 | -7.85% (inactive) |
| O=C(NNC(=O)c1cc(-c2ccccc2Cl)nc2ccccc12)c1csc(N2CCOCC2)n1 | 0.138% (inactive) |
| Cc1cc(NC(=O)CN2C(=O)NC(C)(CCc3ccccc3)C2=O)no1 (centres undefined) | 10.4% (inactive) |
| Cc1ccccc1NC(=O)CSc1nc2ccc(Nc3nc(N4CCOCC4)nc(N4CCOCC4)n3)cc2s1 | -6.48% (inactive) |

| SMILES | activity change, negative = inhibition |
| --- | --- |
| O=C(Nc1ccccc1Cl)/C(Cl)=C(\Cl)S(=O)c1ccccc1 (centres undefined) | -71.3% (active) |
| CCn1ccnc1CNC(=O)CC1C(=O)NCCN1CCCc1ccccc1 (centres undefined) | 8.41% (inactive) |
| CC(=O)/C(C)=N/O | 17.4% (inactive) |
| C/C(CCC(=O)OC[C@H]1O[C@H](C#Cc2ccccc2)C=C[C@@H]1Oc1ccc(C)cc1)=N\OC[C@@H](O)[C@H]1O[C@@H]2OC(C)(C)O[C@@H]2[C@H]1O | -3.15% (inactive) |
| Cc1cc(C)c2oc(C(=O)Nc3ccc(S(=O)(=O)Nc4nccc(C)n4)cc3)cc(=O)c2c1 | -137% (active) |
| COc1ccc(/C=C/C(=O)OCC(=O)NC2CCCCCC2)cc1OC | -8.81% (inactive) |
| COc1ccc(CCNC(=O)C2CC3Cn4c(nc5cc(C)c(C)cc54)C3N2C)cc1 (centres undefined) | -1.1% (inactive) |
| Cc1ccc(S(=O)(=O)N(C)c2ccc(OCC(=O)NC3=NCCS3)cc2)cc1 | 26.8% (inactive) |
| CSc1cccc(NC(=O)CN2C(=O)COc3ccc(S(=O)(=O)N4CCOCC4)cc32)c1 | -134% (active) |
| CCOCCCNC(=O)C(NC(=O)c1ccc(=O)[nH]c1)c1ccc(Cl)cc1 (centres undefined) | -71.3% (active) |
| Cc1cc(CNC(=O)c2cccc([N+](=O)[O-])c2)c2ccccc2n1 | -9.8% (inactive) |
| O=C(CCSCCc1ccccn1)Nc1nccs1 | -1.45% (inactive) |
| Cc1cccc(NC(=O)c2ccc(S(=O)(=O)N(C)c3ccccc3)cc2)n1 | -19.5% (inactive) |
| CC1(c2ccc3ccccc3c2)NC(=O)N(CC(N)=O)C1=O (centres undefined) | -6.17% (inactive) |
| CCO[C@@H]1OC(C(=O)NCc2nc3ccccc3[nH]2)=C[C@H](C2CCCCC2)[C@H]1CCCO | -6.97% (inactive) |
| Cc1ccc(Nc2nc(N3CCOCC3)nc(N3CCOCC3)n2)cc1Cl | -135% (active) |
| Cc1ccsc1C(=O)OCC(=O)Nc1cccc(F)c1 | -3.82% (inactive) |
| Cc1cc(C(=O)NC2CCCc3c2cnn3-c2cccc(C)c2C)c(C)o1 (centres undefined) | -79.3% (active) |
| Cc1cccc(C(=O)NNC(=O)CSc2nnc(C(C)C)n2C)c1 | 2.38% (inactive) |
| CN(C)c1ccc(S(=O)(=O)NCC(=O)NCC2CCCCC2)cc1[N+](=O)[O-] | 6.75% (inactive) |
